PubChem BioAssay AID743360 (Molecular Libraries Program, Specialized Chemistry Center, …, 2014)
A number with no mark means an inactive call. Active and inactive are the calls of the source.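 How the source made its calls: active means calcium retention capacity relative to untreated control above about 1.1 ratio (limit read from the data); inactive means the rest.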

Test: mitochondrial Ca2+ retention capacity increase – biochemical, dry powder samples, uHTS hits, Calcium Green-5N, dose response (AID 743360)
Details: isolated mitochondria, Ca retention capacity

SMILES	CRC/CRC0 ratio at 12.5 uM (higher = more inhibition)
CC(C)c1cc(C(=O)Nc2ccc(F)cc2F)no1	1.09
COc1ccc(Cl)cc1C(=O)Nc1ccc(N(C)C)cc1	1.18 (active)
CN1CCN(c2ccc(NC(=O)c3cccc(OCc4ccccc4)c3)cc2)CC1	1.52 (active)
O=C(Nc1ccc(F)cc1F)c1cc(-c2ccccc2)on1	> 1
COc1ccc(Cl)cc1C(=O)Nc1ccc(CCN2CCOCC2)cc1	1.23 (active)
COc1cccc(-c2cc(C(=O)Nc3cc(Cl)ccc3C)no2)c1	1.08
CN1CCN(c2ccccc2NC(=O)c2ccc(OCc3ccccc3)cc2)CC1	1.24 (active)
O=S(=O)(Nc1ccc(CN2CCCCC2)cc1)c1cc(Cl)cc(Cl)c1	1.07
CC1CCN(CCCC(=O)c2ccc(Br)cc2)CC1	1.05
O=C(Nc1ccc(CN2CCCCC2)cc1)c1ccc(Cl)c(OCc2ccccc2)c1	21.3 (active)
O=S(=O)(Nc1ccc(CN2CCCCC2)cc1)c1cccc(Cl)c1	1.03
CN1CCN(CCc2ccc(NS(=O)(=O)c3ccc(F)c(Cl)c3)cc2)CC1	1.08
O=C(Nc1ccc(CN2CCCCC2)cc1)c1cc(OCc2ccccc2)ccc1Cl	2.26 (active)
O=C(Nc1cc(Cl)ccc1F)c1cc(-c2cccc(O)c2)on1	6.53 (active)
O=S(=O)(Nc1ccc(CCN2CCCCC2)cc1)c1cc(Cl)cc(Cl)c1	1.17 (active)
O=C(Nc1ccc(CCN2CCCCC2)cc1)c1cccc(OCc2ccccc2)c1	3.04 (active)
COc1ccc(Cl)cc1C(=O)Nc1ccc(CN2CCN(C)CC2)cc1	1.24 (active)
